The values below come from publication PMC7862700, “An all-to-all approach to the identification of sequence-specific readers for epigenetic DNA modifications on cytosine”.

Common to all, as to assay: DAPPL (digital affinity profiling via proximity ligation, sequencing); 10 mM Tris-HCl pH 7.5, 50 mM NaCl, 1 mM DTT, 4% glycerol, room temperature, 30 min; GST-TFs on glutathione beads, 16-mer random dsDNA library, 0.1% formaldehyde crosslink after washing; high values mean tight binding
Assay [1] addresses T1, FLI1 (Homo sapiens, UniProt Q01543 1-452).
T1 sequence: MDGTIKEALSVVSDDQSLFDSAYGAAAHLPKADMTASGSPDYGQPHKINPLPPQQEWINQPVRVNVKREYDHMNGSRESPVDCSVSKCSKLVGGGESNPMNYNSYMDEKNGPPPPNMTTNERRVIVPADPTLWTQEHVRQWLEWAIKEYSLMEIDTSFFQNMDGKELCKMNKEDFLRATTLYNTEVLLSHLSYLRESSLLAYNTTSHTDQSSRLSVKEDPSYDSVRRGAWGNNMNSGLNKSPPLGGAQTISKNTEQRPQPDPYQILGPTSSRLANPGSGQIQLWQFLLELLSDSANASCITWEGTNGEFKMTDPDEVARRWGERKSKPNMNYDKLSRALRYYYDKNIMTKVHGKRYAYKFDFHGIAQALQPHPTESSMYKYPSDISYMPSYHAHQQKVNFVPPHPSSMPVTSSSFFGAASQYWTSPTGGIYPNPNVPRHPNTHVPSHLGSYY
The note with it: protein: recombinant; tags: N-terminal GST; dsDNA, one strand shown. In a few lines:
(§1)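 Sequencing on an Illumina NextSeq500 followed washing, crosslinking with 0.1% formaldehyde, proximity ligation (BsaI/T4 ligase, 1 h, 37 °C) and PCR amplification of pools that had been incubated for 30 min at room temperature with 200 nmole of a random double-stranded 16-mer DNA library in Tris/NaCl/DTT/glycerol buffer. Each pool held DNA-barcoded human transcription factors, expressed in yeast as GST fusions and captured on glutathione beads, plus a tag-only sample. Binding signal is a hexamer's read frequency for a factor divided by its frequency in the tag-only sample.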

Assay [2] deals with T2, ELK1 (Homo sapiens, UniProt P19419 1-428).
T2 sequence: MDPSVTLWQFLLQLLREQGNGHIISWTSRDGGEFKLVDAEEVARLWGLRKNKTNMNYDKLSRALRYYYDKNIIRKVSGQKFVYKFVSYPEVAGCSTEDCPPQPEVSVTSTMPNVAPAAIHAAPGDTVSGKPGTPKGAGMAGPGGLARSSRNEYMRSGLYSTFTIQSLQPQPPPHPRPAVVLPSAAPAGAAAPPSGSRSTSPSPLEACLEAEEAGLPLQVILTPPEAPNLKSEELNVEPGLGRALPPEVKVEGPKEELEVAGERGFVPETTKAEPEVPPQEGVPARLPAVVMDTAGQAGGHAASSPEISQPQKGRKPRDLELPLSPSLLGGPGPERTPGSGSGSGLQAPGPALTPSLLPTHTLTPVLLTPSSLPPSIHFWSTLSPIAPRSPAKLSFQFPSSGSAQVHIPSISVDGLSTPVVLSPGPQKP
The note with it: protein: recombinant; tags: N-terminal GST; dsDNA, one strand shown. In a few lines:
as §1

The target in assay [3] is T3, GABPA (Homo sapiens, UniProt Q06546 1-454).
T3 sequence: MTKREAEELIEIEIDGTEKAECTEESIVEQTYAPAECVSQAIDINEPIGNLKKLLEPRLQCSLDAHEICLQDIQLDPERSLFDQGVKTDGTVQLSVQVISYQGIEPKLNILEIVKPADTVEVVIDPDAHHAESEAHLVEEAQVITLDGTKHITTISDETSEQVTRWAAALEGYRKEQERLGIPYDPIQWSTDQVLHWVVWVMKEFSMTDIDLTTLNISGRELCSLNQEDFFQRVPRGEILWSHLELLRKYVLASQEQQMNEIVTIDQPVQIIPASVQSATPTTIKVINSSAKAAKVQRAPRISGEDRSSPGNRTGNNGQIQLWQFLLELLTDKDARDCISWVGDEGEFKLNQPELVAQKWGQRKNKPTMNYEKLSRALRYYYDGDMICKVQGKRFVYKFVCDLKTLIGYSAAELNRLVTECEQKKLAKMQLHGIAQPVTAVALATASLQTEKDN
Particulars: protein: recombinant; tags: N-terminal GST; dsDNA, one strand shown. In a few lines:
as §1

In assay [4] the target is T4, ERG (Homo sapiens, UniProt P11308 1-479).
T4 sequence: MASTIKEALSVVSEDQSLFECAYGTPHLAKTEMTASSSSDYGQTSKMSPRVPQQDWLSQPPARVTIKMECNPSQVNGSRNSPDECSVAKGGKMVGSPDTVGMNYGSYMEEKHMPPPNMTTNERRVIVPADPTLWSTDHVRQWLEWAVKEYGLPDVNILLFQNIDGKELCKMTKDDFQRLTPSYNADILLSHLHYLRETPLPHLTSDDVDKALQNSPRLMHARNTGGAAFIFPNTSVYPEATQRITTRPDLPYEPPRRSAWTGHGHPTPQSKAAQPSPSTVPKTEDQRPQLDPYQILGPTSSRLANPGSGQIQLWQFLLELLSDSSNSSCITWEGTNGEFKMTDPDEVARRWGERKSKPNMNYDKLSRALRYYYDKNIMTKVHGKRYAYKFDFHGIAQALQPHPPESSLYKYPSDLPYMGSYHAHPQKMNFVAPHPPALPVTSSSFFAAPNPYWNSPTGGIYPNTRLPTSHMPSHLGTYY
The note with it: protein: recombinant; tags: N-terminal GST; dsDNA, one strand shown. The gist of the method:
as §1

The target in assay [5] is ELF1 (Homo sapiens, UniProt P32519 1-619). The note with it: protein: recombinant; tags: N-terminal GST; dsDNA, one strand shown. The gist of the method: as §1
Chain of ELF1 (P32519 whole entry): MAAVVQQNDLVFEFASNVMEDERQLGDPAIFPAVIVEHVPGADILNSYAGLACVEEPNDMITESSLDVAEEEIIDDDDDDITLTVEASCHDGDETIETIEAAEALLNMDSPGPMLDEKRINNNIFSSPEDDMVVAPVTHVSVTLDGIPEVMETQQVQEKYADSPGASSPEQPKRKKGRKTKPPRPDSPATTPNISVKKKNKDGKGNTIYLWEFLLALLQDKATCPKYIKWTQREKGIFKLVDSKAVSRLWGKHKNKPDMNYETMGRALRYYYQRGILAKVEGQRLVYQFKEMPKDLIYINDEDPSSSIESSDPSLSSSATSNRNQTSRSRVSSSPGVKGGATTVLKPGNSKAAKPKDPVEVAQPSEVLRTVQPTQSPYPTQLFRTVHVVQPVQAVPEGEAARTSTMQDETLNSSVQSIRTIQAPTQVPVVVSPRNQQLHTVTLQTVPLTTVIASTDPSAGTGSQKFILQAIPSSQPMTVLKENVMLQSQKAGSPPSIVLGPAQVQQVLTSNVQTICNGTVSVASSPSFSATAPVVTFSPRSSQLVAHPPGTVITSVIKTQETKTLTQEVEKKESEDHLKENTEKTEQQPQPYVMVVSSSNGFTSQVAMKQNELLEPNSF
Assay [6] concerns the target T5, EHF (Homo sapiens, UniProt Q9NZC4 1-300).
T5 sequence: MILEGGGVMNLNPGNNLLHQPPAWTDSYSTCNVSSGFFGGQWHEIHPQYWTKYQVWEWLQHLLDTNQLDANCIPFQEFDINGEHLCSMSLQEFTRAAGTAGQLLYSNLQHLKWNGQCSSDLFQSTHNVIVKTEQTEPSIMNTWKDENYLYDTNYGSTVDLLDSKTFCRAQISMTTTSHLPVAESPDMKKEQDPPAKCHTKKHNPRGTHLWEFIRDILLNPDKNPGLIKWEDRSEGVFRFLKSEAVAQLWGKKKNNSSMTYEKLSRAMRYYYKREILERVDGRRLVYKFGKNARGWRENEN
The note with it: protein: recombinant; tags: N-terminal GST; dsDNA, one strand shown. In a few lines: as §1

Assay [7] has as its target SPI1 (Homo sapiens, UniProt P17947 1-270). Particulars: protein: recombinant; tags: N-terminal GST; dsDNA, one strand shown. The gist of the method:
as §1

Assay [8] has as its target SPIB (Homo sapiens, UniProt Q01892 1-262). The note with it: protein: recombinant; tags: N-terminal GST; dsDNA, one strand shown. The gist of the method: as §1
Assay [9] concerns the target T6, ELK3 (Homo sapiens, UniProt P41970 1-407).
T6 sequence: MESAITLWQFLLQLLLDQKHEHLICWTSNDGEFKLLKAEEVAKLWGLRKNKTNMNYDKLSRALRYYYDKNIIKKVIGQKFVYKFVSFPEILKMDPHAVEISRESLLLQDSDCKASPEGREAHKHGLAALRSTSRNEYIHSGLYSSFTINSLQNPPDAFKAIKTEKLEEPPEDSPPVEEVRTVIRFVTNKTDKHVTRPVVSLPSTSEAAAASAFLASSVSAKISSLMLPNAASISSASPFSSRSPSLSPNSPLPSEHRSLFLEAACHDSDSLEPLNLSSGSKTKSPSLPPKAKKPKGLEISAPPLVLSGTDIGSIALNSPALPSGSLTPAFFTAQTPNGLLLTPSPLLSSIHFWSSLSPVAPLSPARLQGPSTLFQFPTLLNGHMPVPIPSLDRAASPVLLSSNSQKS
Particulars: protein: recombinant; tags: N-terminal GST; dsDNA, one strand shown. The gist of the method: as §1

Assay [10] has as its target T7, FEV (Homo sapiens, UniProt Q99581 1-238).
T7 sequence: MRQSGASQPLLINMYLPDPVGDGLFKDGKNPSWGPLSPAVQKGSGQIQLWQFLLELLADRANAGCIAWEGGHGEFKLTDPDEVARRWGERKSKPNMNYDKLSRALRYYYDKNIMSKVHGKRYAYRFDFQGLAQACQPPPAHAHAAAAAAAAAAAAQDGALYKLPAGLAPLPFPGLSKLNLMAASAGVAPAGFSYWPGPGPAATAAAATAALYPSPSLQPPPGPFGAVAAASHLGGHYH
The note with it: protein: recombinant; tags: N-terminal GST; dsDNA, one strand shown. The gist of the method:
as §1

Assay [11] deals with ETV5 (Homo sapiens, UniProt P41161 1-510). The note with it: protein: recombinant; tags: N-terminal GST; dsDNA, one strand shown. In a few lines:
as §1

The target of assay [12] is HSF1 (Homo sapiens, UniProt Q00613 1-529). The note with it: protein: recombinant; tags: N-terminal GST; chain copies: 3; dsDNA, one strand shown. In a few lines:
as §1

Assay [13] has as its target T8, SPIC (Homo sapiens, UniProt Q8N5J4 1-248).
T8 sequence: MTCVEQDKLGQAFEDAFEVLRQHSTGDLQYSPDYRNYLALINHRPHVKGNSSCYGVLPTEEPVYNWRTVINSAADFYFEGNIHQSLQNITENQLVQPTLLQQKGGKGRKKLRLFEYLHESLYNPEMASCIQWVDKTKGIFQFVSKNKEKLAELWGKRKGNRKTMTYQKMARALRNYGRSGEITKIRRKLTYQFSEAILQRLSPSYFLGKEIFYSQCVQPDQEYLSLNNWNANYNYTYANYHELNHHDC
The note with it: protein: recombinant; tags: N-terminal GST; dsDNA, one strand shown. The gist of the method: as §1

Assay [14] concerns the target ELF4 (Homo sapiens, UniProt Q99607 1-663). Particulars: protein: recombinant; tags: N-terminal GST; dsDNA, one strand shown. The gist of the method:
as §1

Assay [15] concerns the target T9, ELK4 (Homo sapiens, UniProt P28324-2 1-405).
T9 sequence: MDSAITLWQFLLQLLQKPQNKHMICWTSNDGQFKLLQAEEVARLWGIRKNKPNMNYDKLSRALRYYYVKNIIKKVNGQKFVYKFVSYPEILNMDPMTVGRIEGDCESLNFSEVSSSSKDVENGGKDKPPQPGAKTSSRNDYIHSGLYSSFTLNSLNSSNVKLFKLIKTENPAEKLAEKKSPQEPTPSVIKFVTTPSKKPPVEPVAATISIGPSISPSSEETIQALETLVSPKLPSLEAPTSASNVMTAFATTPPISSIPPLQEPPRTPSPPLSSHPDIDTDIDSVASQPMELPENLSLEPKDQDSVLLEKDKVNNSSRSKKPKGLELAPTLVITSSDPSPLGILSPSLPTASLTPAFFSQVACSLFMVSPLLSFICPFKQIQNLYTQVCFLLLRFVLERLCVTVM
The note with it: protein: recombinant; tags: N-terminal GST; dsDNA, one strand shown. The gist of the method:
as §1

Assay [16] addresses T10, ETV2 (Homo sapiens, UniProt O00321 1-342).
T10 sequence: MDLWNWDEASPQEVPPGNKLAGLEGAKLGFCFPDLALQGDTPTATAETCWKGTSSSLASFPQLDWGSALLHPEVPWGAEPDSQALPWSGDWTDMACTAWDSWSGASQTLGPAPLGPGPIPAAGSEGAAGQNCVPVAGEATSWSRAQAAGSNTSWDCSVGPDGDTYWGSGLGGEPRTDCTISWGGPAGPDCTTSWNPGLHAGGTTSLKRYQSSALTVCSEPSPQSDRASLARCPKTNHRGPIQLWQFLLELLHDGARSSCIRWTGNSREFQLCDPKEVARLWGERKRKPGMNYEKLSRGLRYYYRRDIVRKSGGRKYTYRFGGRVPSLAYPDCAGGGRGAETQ
Particulars: protein: recombinant; tags: N-terminal GST; dsDNA, one strand shown. In a few lines: as §1

Assay [17] addresses T11, ELF3 (Homo sapiens, UniProt P78545 1-371).
T11 sequence: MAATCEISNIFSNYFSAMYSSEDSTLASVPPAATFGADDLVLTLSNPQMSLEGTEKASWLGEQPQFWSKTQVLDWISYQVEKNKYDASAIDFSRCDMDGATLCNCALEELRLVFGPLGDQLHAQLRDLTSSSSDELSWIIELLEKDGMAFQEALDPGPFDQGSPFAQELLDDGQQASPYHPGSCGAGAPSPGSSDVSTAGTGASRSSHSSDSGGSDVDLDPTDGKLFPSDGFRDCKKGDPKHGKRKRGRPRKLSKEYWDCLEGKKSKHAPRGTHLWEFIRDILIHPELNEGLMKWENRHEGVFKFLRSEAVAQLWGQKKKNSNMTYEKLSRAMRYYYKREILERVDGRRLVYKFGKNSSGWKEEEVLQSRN
The note with it: protein: recombinant; tags: N-terminal GST; dsDNA, one strand shown. The gist of the method:
as §1

Assay [18] deals with ETV1 (Homo sapiens, UniProt P50549 1-477). Particulars: protein: recombinant; tags: N-terminal GST; dsDNA, one strand shown. In a few lines:
as §1

Chain of SPIB (Q01892 whole entry): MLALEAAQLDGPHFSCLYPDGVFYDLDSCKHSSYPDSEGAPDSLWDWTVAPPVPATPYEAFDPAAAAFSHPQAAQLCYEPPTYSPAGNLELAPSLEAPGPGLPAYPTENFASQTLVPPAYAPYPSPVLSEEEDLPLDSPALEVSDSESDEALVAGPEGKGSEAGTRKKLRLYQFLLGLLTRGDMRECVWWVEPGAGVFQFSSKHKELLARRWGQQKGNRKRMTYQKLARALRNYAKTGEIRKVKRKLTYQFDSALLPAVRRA
Chain of ETV5 (P41161 whole entry): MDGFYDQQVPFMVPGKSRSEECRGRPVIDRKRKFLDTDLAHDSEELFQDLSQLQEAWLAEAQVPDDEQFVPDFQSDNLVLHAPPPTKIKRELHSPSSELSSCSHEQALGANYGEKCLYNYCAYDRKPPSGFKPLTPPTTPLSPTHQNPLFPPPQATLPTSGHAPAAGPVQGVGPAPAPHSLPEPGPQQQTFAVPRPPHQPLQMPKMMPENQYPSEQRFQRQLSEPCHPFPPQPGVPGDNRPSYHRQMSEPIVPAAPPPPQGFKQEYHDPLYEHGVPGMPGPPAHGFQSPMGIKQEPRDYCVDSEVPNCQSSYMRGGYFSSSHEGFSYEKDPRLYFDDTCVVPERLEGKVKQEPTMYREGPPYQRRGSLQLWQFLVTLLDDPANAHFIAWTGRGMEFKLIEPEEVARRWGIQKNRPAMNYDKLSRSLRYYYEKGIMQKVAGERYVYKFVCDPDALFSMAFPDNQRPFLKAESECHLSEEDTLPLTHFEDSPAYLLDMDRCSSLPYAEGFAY
Chain of ELF4 (Q99607 whole entry): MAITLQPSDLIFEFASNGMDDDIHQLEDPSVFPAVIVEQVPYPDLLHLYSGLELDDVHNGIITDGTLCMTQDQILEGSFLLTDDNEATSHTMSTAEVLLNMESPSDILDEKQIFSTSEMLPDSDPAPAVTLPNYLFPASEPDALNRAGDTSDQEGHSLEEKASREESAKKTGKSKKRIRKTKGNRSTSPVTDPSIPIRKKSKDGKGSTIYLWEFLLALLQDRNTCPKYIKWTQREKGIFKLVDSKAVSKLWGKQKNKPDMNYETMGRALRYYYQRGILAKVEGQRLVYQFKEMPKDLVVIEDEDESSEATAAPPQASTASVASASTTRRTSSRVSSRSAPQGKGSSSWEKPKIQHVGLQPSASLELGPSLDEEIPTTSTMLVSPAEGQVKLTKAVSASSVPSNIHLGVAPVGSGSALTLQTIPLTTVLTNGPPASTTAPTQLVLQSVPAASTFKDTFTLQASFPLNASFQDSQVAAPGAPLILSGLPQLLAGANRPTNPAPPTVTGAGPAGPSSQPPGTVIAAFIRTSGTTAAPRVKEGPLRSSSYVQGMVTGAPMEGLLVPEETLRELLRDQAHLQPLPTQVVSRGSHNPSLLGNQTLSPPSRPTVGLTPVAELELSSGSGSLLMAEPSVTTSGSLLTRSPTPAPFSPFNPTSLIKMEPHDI
Chain of ETV1 (P50549 whole entry): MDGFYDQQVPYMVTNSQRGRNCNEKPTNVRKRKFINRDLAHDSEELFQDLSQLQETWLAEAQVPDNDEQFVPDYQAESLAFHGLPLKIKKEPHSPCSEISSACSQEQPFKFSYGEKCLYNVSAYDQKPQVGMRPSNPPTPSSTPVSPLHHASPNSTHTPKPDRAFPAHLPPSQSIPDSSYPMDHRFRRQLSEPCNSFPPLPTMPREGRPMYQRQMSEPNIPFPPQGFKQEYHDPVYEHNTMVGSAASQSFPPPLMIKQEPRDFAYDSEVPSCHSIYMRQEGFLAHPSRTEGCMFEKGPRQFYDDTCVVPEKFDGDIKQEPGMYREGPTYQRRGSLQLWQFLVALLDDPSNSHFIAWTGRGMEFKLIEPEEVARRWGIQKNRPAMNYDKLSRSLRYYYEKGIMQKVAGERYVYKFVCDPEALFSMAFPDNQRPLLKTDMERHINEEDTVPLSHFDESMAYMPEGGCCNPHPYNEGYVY
Chain of HSF1 (Q00613 whole entry): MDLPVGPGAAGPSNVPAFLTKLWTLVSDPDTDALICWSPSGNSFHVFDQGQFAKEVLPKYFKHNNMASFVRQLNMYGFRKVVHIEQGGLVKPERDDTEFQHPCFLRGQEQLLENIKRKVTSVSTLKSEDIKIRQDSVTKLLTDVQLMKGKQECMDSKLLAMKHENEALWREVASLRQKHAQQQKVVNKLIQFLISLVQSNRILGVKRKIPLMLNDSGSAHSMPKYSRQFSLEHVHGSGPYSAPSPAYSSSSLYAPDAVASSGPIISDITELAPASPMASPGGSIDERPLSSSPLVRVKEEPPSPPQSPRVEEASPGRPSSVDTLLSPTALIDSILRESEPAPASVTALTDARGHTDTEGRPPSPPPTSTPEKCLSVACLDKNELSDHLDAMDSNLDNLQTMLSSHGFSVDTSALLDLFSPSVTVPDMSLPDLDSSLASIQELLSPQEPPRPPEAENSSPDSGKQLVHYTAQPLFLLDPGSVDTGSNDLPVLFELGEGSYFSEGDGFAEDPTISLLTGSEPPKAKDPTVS

Regarding TGAAAC, the binding signal in [1] is 1.31 fold enrichment (6-mer frequency, TF over GST control); in [2], 1.29 fold enrichment (6-mer frequency, TF over GST control); in assay [3] it was 1.25 fold enrichment (6-mer frequency, TF over GST control); in assay [4] it was 1.16 fold enrichment (6-mer frequency, TF over GST control); in assay [5], 1.4 fold enrichment (6-mer frequency, TF over GST control); in assay [6], 1.28 fold enrichment (6-mer frequency, TF over GST control). Moreover, the binding signal in assay [7] was 1.28 fold enrichment (6-mer frequency, TF over GST control); in [8], 1.18 fold enrichment (6-mer frequency, TF over GST control); in [9], 1.33 fold enrichment (6-mer frequency, TF over GST control); in [10], 1.31 fold enrichment (6-mer frequency, TF over GST control); in assay [11] it was 1.33 fold enrichment (6-mer frequency, TF over GST control); in [12], 1.13 fold enrichment (6-mer frequency, TF over GST control). Further, the binding signal in [13] is 1.27 fold enrichment (6-mer frequency, TF over GST control); in assay [14] it was 1.27 fold enrichment (6-mer frequency, TF over GST control); in assay [15] it was 1.18 fold enrichment (6-mer frequency, TF over GST control); in assay [16] it was 1.4 fold enrichment (6-mer frequency, TF over GST control); in [17], 1.42 fold enrichment (6-mer frequency, TF over GST control); in [18], 1.27 fold enrichment (6-mer frequency, TF over GST control).
